Results from ChEMBL document CHEMBL4303122, “Identification of potential treatments for COVID-19 through artificial intelligence-enabled phenomic analysis of human cells infected with SARS-CoV-2” (2020).
Over roughly 1,600 compounds, “Hit score” has its median near 0.13; the highest 2% begin near 0.46. Only a selection was taken, and the highest values are over-represented in it overall. *1 amine or outer side, *2 acyl side, *3 side chain or, on linkers, in order; H or OH if unused. Where a SMILES comes first, the peptide text is derived from it. Bridges are numbered along the chain shown (N, C = ends). [ ]: non-standard residue; d: D form. The star is where a group is joined. pTerphenylCO(4''-OnC5H11) = CCCCCOc1ccc(-c2ccc(-c3ccc(C(=O)*)cc3)cc2)cc1; Orn(4R-OH,5R-OH) = O=C([C@H](C[C@@H](O)[C@@H](O)N[*:3])N[*:1])[*:2]; hTyr(3S-OH,4S-OH) = N[C@H](C(=O)O)[C@H](O)[C@@H](O)c1ccc(O)cc1; Pro(3S-OH,4S-Me) = C[C@H]1CN[C@H](C(=O)O)[C@H]1O; Hyp = O=C(O)[C@@H]1C[C@@H](O)CN1

The compounds below were run on SARS-CoV-2 (assay: Antiviral activity against SARS-CoV-2 (USA-WA1/2020 strain) measured by imaging in HRCE cells at MOI 0.4 after 96 hrs (reported as hit score from 0-1 for on-disease vs off-disease activity: scores >0.6 considered hits)).
Type: functional, Homo sapiens
With `CN1CC(=O)N2[C@H](c3ccc4c(c3)OCO4)c3[nH]c4ccccc4c3C[C@@H]2C1=O` the Hit score was 0.2898. For `Cc1ccc2c(c1)[C@]13CCCC[C@@H]1[C@H](C2)N(C)CC3` [DIMEMORFAN], the Hit score was 0.08461. Work on `C=C1/C(=C\C=C2/CCC[C@]3(C)[C@@H]([C@H](C)OCCC(C)(C)O)CC[C@@H]23)C[C@@H](O)C[C@@H]1O` [MAXACALCITOL] yielded a Hit score of -0.1282. `COc1cccc(N2CCN(C3=Nc4c(F)cccc4[C@H](CC(=O)O)N3c3cc(C(F)(F)F)ccc3OC)CC2)c1` [LETERMOVIR] showed a Hit score of 0.3651. For `COc1ccc(CCNCC(O)COc2cccc(C)c2)cc1OC` (centres undefined) [BEVANTOLOL], the Hit score was 0.3675. `O=C(O)c1ccccc1C(=O)Nc1ccc(S(=O)(=O)Nc2nccs2)cc1` [PHTHALYLSULFATHIAZOLE] showed a Hit score of 0.0541. Compound `Cc1nccn1CCC(C(N)=O)(c1ccccc1)c1ccccc1` [IMIDAFENACIN] has a Hit score of 0.008612. In the case of `COC(=O)N[C@H](C(=O)N1CCC[C@H]1c1nc(-c2ccc3c(c2)O[C@@H](c2ccccc2)n2c-3cc3cc(-c4c[nH]c([C@@H]5CCCN5C(=O)[C@@H](NC(=O)OC)C(C)C)n4)ccc32)c[nH]1)C(C)C` [ELBASVIR], the Hit score is reported as -0.03781. In the case of `C[C@H](CCC(=O)O)[C@H]1CC[C@H]2[C@@H]3[C@H](O)C[C@@H]4C[C@H](O)CC[C@]4(C)[C@H]3C[C@H](O)[C@]12C` [CHOLIC ACID], the Hit score is reported as 0.1604. For `CCCCCCC(=O)O[C@H]1CC[C@H]2[C@@H]3CCC4=CC(=O)CC[C@]4(C)[C@H]3CC[C@]12C` [TESTOSTERONE ENANTHATE], the Hit score was 0.1237. `COc1ccc2c(c1)c(CC(=O)OCC(C(=O)O)c1ccccc1)c(C)n2C(=O)c1ccc(Cl)cc1` (centres undefined) gave a Hit score of 0.05914. Work on `OCCOCCN1CCN(C(c2ccccc2)c2ccc(Cl)cc2)CC1` (centres undefined) [HYDROXYZINE] yielded a Hit score of 0.00308. Compound `OC[C@H]1OC(O)[C@H](O)[C@@H](O)[C@@H]1O` (some centres undefined) [DEXTROSE] has a Hit score of 0.07162. `C=C1/C(=C\C=C2/CCC[C@]3(C)[C@@H]([C@H](C)/C=C/[C@H](C)C(C)C)CC[C@@H]23)C[C@@H](O)C[C@@H]1O` [DOXERCALCIFEROL] was tested, and the Hit score was 0.4621. With `C=C1[C@H](CO)[C@@H](O)C[C@@H]1n1cnc2c(=O)[nH]c(N)nc21.O` the Hit score was 0.1346. With `CCCCCOc1ccc(-c2ccc(-c3ccc(C(=O)N[C@H]4C[C@@H](O)[C@@H](O)NC(=O)[C@@H]5[C@@H](O)[C@@H](C)CN5C(=O)[C@H]([C@@H](C)O)NC(=O)[C@H]([C@H](O)[C@@H](O)c5ccc(O)cc5)NC(=O)[C@@H]5C[C@@H](O)CN5C(=O)[C@H]([C@@H](C)O)NC4=O)cc3)cc2)cc1` [ANIDULAFUNGIN] ({pTerphenylCO(4''-OnC5H11)}-[Orn(4R-OH,5R-OH)]T[Hyp][hTyr(3S-OH,4S-OH)]T[Pro(3S-OH,4S-Me)]; lactam 1-C) the Hit score was 0.1907. For `CC(C)(C)C(=O)OCC(=O)[C@H]1CC[C@H]2[C@@H]3CCC4=CC(=O)CC[C@]4(C)[C@H]3CC[C@]12C` [DESOXYCORTICOSTERONE PIVALATE], the Hit score was 0.2223. In the case of `C[C@H](/C=C/[C@H](C)C(C)(C)O)[C@H]1CC[C@H]2/C(=C/C=C3C[C@@H](O)C[C@H](O)C3)CCC[C@]12C` [PARICALCITOL], the Hit score is reported as 0.5764. In the case of `Cc1oc(=O)oc1COC(=O)C1=C([C@H]2CCCO2)S[C@@H]2[C@@H]([C@@H](C)O)C(=O)N12` [FAROPENEM MEDOXOMIL], the Hit score is reported as 0.000691. `COc1ccc(NC(=O)c2ccc(C(=N)N(C)C)cc2)c(C(=O)Nc2ccc(Cl)cn2)c1` [BETRIXABAN] gave a Hit score of 0.004778. `CNC(=O)c1cccc(NC(=O)N2CCC(Oc3ccccc3Cl)CC2)c1` was tested, and the Hit score was 0.1005. With `CC[C@H](Nc1ncnc2[nH]cnc12)c1nc2cccc(F)c2c(=O)n1-c1ccccc1` [IDELALISIB] the Hit score was 0.4259. `COc1ccccc1OCC(O)CO` (centres undefined) [GUAIFENESIN] was tested, and the Hit score was 0.2008. With `C#C[C@]1(O)CC[C@H]2[C@@H]3CCC4=Cc5oncc5C[C@]4(C)[C@H]3CC[C@@]21C` [DANAZOL] the Hit score was 0.2899. In the case of `CC(C)(C)NCC(O)c1cc(Cl)c(N)c(C(F)(F)F)c1` (centres undefined) [MABUTEROL], the Hit score is reported as -0.1589. Work on `C=CC[N+]1([C@H]2C[C@H]3[C@@H]4CC[C@H]5C[C@H](O)[C@@H](N6CCOCC6)C[C@]5(C)[C@H]4CC[C@]3(C)[C@H]2OC(C)=O)CCCC1` [ROCURONIUM] yielded a Hit score of 0.1086. `N=C(NCCCCCCNC(=N)NC(=N)Nc1ccc(Cl)cc1)NC(=N)Nc1ccc(Cl)cc1` [CHLORHEXIDINE] was tested, and the Hit score was 0.08739. For `CO[C@H]1C[C@@H]2CC[C@@H](C)[C@@](O)(O2)C(=O)C(=O)N2CCCC[C@H]2C(=O)O[C@H]([C@H](C)C[C@@H]2CC[C@@H](O)[C@H](OC)C2)CC(=O)[C@H](C)/C=C(\C)[C@@H](O)[C@@H](OC)C(=O)[C@H](C)C[C@H](C)/C=C/C=C/C=C/1C` [SIROLIMUS], the Hit score was 0.6828. `CC[C@H]1[C@@H](O)[C@@H]2[C@H](CC[C@]3(C)[C@@H]([C@H](C)CCC(=O)O)CC[C@@H]23)[C@@]2(C)CC[C@@H](O)C[C@@H]12` [OBETICHOLIC ACID] gave a Hit score of 0.5073. For `CO[C@@]1(NC(=O)C2SC(=C(C(N)=O)C(=O)O)S2)C(=O)N2C(C(=O)O)=C(CSc3nnnn3C)CS[C@@H]21` (some centres undefined) [CEFOTETAN], the Hit score was 0.1396. With `C/C=C/C[C@@H](C)[C@@H](O)[C@H]1C(=O)N[C@@H](CC)C(=O)N(C)CC(=O)N(C)[C@@H](CC(C)C)C(=O)N[C@@H](C(C)C)C(=O)N(C)[C@@H](CC(C)C)C(=O)N[C@@H](C)C(=O)N[C@H](C)C(=O)N(C)[C@@H](CC(C)C)C(=O)N(C)[C@@H](CC(C)C)C(=O)N(C)[C@@H](C(C)C)C(=O)N1C` [CYCLOSPORINE] the Hit score was 0.07198. For `CC(C)(C)CC(C)(C)c1ccc(OCCOCC[N+](C)(C)Cc2ccccc2)cc1` [BENZETHONIUM], the Hit score was 0.03086. Work on `CC(C)(C)NC[C@H](O)COc1ccccc1C1CCCC1` [PENBUTOLOL] yielded a Hit score of 0.4905. `CC(C)(O)CNc1nc(Nc2ccnc(C(F)(F)F)c2)nc(-c2cccc(C(F)(F)F)n2)n1` [ENASIDENIB] was tested, and the Hit score was 0.1439.
